This is part of a sample that, as a whole, favours compounds with a hit. Of some 79,000 tested, about 15% had one in any assay. Unmarked numbers belong to inactive results. Activity calls are given as the source filed them. Rule as the data show it: active = growth inhibition above about 70%; inactive = the rest. Where a SMILES comes first, the peptide text is derived from it. [ ]: non-standard residue; d: D form. The star is where a group is joined. ξ: configuration not given here. ξPhe(4-NO2) = NC(Cc1ccc([N+](=O)[O-])cc1)C(=O)O; Boc = CC(C)(C)OC(=O)*; OBn = c1ccc(CO*)cc1
Assays:
[1] = NCI Yeast Anticancer Drug Screen. Data for the rad50 strain (AID 155);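 also: 0% = growth of vehicle-only cultures of the same strain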; conditions: S. cerevisiae rad50 strain growth inhibition; at 50.0 µM; hits give high values
Summary of the method: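 A DNA repair-deficient yeast mutant serves as the test organism; compound-induced growth inhibition is calculated against vehicle-treated cells.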

[2] = NCI Yeast Anticancer Drug Screen. Data for the mec2-1 strain (AID 157); conditions: S. cerevisiae mec2-1 strain, at 50.0 µM, hits give high values
Summary of the method: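 mec2-1 yeast strain, carrying an alteration in DNA damage repair or cell cycle control, was exposed to compounds; growth inhibition was measured relative to vehicle-treated controls.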

[3] = NCI Yeast Anticancer Drug Screen. Data for the sgs1 mgt1 strain (AID 161);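 also: 0% = growth of cultures given vehicle only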; conditions: S. cerevisiae sgs1 mgt1 strain, at 50.0 µM, hits give high values
Summary of the method: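 Percent growth inhibition was derived by comparing compound-exposed mutant yeast with vehicle-exposed cultures. The strain carries alterations in DNA damage repair.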

[4] = NCI Yeast Anticancer Drug Screen. Data for the cln2 rad14 strain (AID 165);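 also: 0% = growth equal to vehicle treated cultures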; conditions: S. cerevisiae cln2 rad14 strain, at 50.0 µM, hits give high values
Summary of the method: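 Yeast carrying cln2 and rad14 alterations (cell cycle control and DNA damage repair) were exposed to compounds. Growth inhibition was measured against vehicle-treated controls.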

[5] = NCI Yeast Anticancer Drug Screen. Data for the bub3 strain (AID 167); conditions: S. cerevisiae bub3 mutant strain, at 50.0 µM, hits give high values
Summary of the method: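 Inhibition values come from growth of compound-treated mutant yeast normalised to vehicle-treated controls.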

[6] = NCI Yeast Anticancer Drug Screen. Data for the mlh1 rad18 strain (AID 175); conditions: S. cerevisiae mlh1 rad18 strain growth inhibition; at 50.0 µM; hits give high values
Summary of the method: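 Growth inhibition of the yeast strain was measured after compound exposure and expressed relative to vehicle-treated controls. The strain carries defined defects in DNA damage repair.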

With `NC(=S)C(=S)NCCO` the growth inhibition [1] was 19.2%, the growth inhibition [2] was 1.7% and the growth inhibition [3] was -5.7%. For the same compound, the growth inhibition [4] was -68.2%, the growth inhibition [5] was -2.7% and the growth inhibition [6] was -12.1%.

For `O=C(NC(CSC(=O)OCc1ccccc1)C(=O)Oc1ccc([N+](=O)[O-])cc1)OCc1ccccc1` (stereo unspecified), the growth inhibition [1] was 16.3%, the growth inhibition [2] was -7.4% and the growth inhibition [3] was 3.45%. For the same compound, the growth inhibition [4] was -23.8%, the growth inhibition [5] was -0.45% and the growth inhibition [6] was 2.4%.

`O=C(N/N=C/c1c(O)ccc2ccccc12)c1ccccc1` showed a growth inhibition [1] of 29%, a growth inhibition [2] of 11.3% and a growth inhibition [3] of 42.1%. The growth inhibition [4] was 5%, the growth inhibition [5] was 16.1% and the growth inhibition [6] was 26.4%.

For `CC(=O)/C(=N/O)C(C)C`, the growth inhibition [1] was 4.6%, the growth inhibition [2] was -3.5% and the growth inhibition [3] was 6.35%. For the same compound, the growth inhibition [4] was -0.35%, the growth inhibition [5] was -0.45% and the growth inhibition [6] was 2.8%.

`C[C@@H]1Nc2ccccc2[C@H]1C` showed a growth inhibition [1] of -25.6%, a growth inhibition [2] of -37.5% and a growth inhibition [3] of -53.1%. For the same compound, the growth inhibition [4] was 7.75%, the growth inhibition [5] was -42.6% and the growth inhibition [6] was -8.1%.

`COc1ccc(CC(NC(=O)OCc2ccccc2)C(=O)O)cc1` (stereo unspecified) showed a growth inhibition [1] of 1.15%, a growth inhibition [2] of 4.15% and a growth inhibition [3] of 2.7%. For the same compound, the growth inhibition [4] was -52.1%, the growth inhibition [5] was 18.7% and the growth inhibition [6] was 6.6%.

With `CC(=O)OCC(=O)[C@@]1(O)CC[C@H]2[C@@H]3CCC4=CC(=O)CC[C@]4(C)[C@H]3C(=O)C[C@@]21C` the growth inhibition [1] was -25.1%, the growth inhibition [2] was -23.6% and the growth inhibition [3] was -6.85%. It also gave a growth inhibition [4] of 4.2%, a growth inhibition [5] of -17.9% and a growth inhibition [6] of -21.3%.

`CC(C#N)NCc1ccc(C(C)NC(C)C#N)cc1` (stereo unspecified) gave a growth inhibition [1] of 4.5%, a growth inhibition [2] of 2.15% and a growth inhibition [3] of -43.8%. For the same compound, the growth inhibition [4] was -26.1%, the growth inhibition [5] was -10.8% and the growth inhibition [6] was -15.7%.

`Nc1cc(C(=O)O)c2ccccc2c1` gave a growth inhibition [1] of 4.5%, a growth inhibition [2] of -6.95% and a growth inhibition [3] of -5.7%. It also gave a growth inhibition [4] of -16.8%, a growth inhibition [5] of 3.45% and a growth inhibition [6] of 5.15%.

Compound `O=C(O)CCC(=O)Nc1ccc(C(=O)O)c(O)c1` has a growth inhibition [1] of 8.4%, a growth inhibition [2] of -27.8% and a growth inhibition [3] of -11.1%. It also gave a growth inhibition [4] of -4.45%, a growth inhibition [5] of 20.9% and a growth inhibition [6] of -17.9%.

For `Cc1nc(N)nc2c1CCC(=O)N2`, the growth inhibition [1] was 11.7%, the growth inhibition [2] was 7.6% and the growth inhibition [3] was -3.1%. For the same compound, the growth inhibition [4] was -37.6%, the growth inhibition [5] was 0.65% and the growth inhibition [6] was 1.7%.

`CCC(C)OC(=O)CC(c1ccccc1)N1CCCCC1` (stereo unspecified) gave a growth inhibition [1] of 7.5%, a growth inhibition [2] of -10.4% and a growth inhibition [3] of 3%. The growth inhibition [4] was -26.4%, the growth inhibition [5] was -0.65% and the growth inhibition [6] was -4.5%.

Work on `O=C(O)c1ccccc1NC(=O)C1CCCCC1` yielded a growth inhibition [1] of 10.1%, a growth inhibition [2] of 6.8% and a growth inhibition [3] of 16.3%. It also gave a growth inhibition [4] of 0.85%, a growth inhibition [5] of -6.55% and a growth inhibition [6] of 14.5%.

In the case of `CC(C)(C)OC(=O)NC(Cc1ccc([N+](=O)[O-])cc1)C(=O)NCC(=O)OCc1ccccc1` (stereo unspecified) (Boc-[ξPhe(4-NO2)]-Gly-OBn), the growth inhibition [1] is reported as -17.4%, the growth inhibition [2] is reported as 8.45% and the growth inhibition [3] is reported as 7.05%. The growth inhibition [4] was 32.5%, the growth inhibition [5] was -5.5% and the growth inhibition [6] was -9%.

`CCC(=O)OCCCCC1CCCO1` (stereo unspecified) showed a growth inhibition [1] of 9.35%, a growth inhibition [2] of 5.4% and a growth inhibition [3] of 2.25%. For the same compound, the growth inhibition [4] was 2.75%, the growth inhibition [5] was 12.3% and the growth inhibition [6] was 4.4%.

`C[N+](C)(C)Cc1cc2ccccc2c2ccccc12` showed a growth inhibition [1] of -23%, a growth inhibition [2] of -8.9% and a growth inhibition [3] of -18.8%. It also gave a growth inhibition [4] of -9.55%, a growth inhibition [5] of -8.35% and a growth inhibition [6] of 20.1%.

`O=C1NC(=O)/C(=C/CCCO)N1` gave a growth inhibition [1] of 2.85%, a growth inhibition [2] of -5.3% and a growth inhibition [3] of -10.4%. It also gave a growth inhibition [4] of -8.95%, a growth inhibition [5] of -0.25% and a growth inhibition [6] of -6.6%.

Work on `NC(=NC1CCCCC1)c1ccc(C(=O)OCC2CCCCC2)cc1` yielded a growth inhibition [1] of 39.2%, a growth inhibition [2] of 12.6% and a growth inhibition [3] of 45.5%. For the same compound, the growth inhibition [4] was 19.9%, the growth inhibition [5] was 21.8% and the growth inhibition [6] was 26.4%.

Compound `CCCC[n+]1cc(C(N)=O)cc2ccccc21` has a growth inhibition [1] of -3.9%, a growth inhibition [2] of 7.3% and a growth inhibition [3] of 3.25%. The growth inhibition [4] was -44.5%, the growth inhibition [5] was 5.7% and the growth inhibition [6] was 9.45%.

For `COc1cc2c(c(OC)c1OC)-c1ccc(OC)c(=O)cc1C(NC(=O)c1ccc(N=[N+]=[N-])cc1)CC2` (stereo unspecified), the growth inhibition [1] was 51.4%, the growth inhibition [2] was 74.8% (active) and the growth inhibition [3] was 8.5%. The growth inhibition [4] was -4.7%, the growth inhibition [5] was -4.6% and the growth inhibition [6] was 87.3% (active).

Work on `CC(=O)Nc1cc2c(cc1Br)-c1ccc(Br)cc1C2` yielded a growth inhibition [1] of 32.4%, a growth inhibition [2] of 8.4% and a growth inhibition [3] of 11.8%. It also gave a growth inhibition [4] of 15.6%, a growth inhibition [5] of -2.45% and a growth inhibition [6] of 14.4%.

— PubChem BioAssay (NCI)
